According to the supplement of paper PMC6992640:
± gives the standard deviation of the averaged measurements.

Experiments:
Assay in all cases: cell viability (% of vehicle); higher = less cytotoxic
Details in all cases: 10 µM; 72 h
HCI01 = tested on: HCI01 (cells of a triple-negative basal-like breast cancer xenograft)
HCI03 = tested on: HCI03 (cells of an ER-positive luminal breast cancer xenograft)
HCI09 = tested on: HCI09 (cells of a triple-negative luminal androgen receptor type breast cancer xenograft)
HCI11 = tested on: HCI11 (cells of an ER-positive luminal breast cancer xenograft)
HCI13 = tested on: HCI13 (cells of an ER-positive luminal breast cancer xenograft)
HCI16 = tested on: HCI16 (cells of a triple-negative basal-like breast cancer xenograft)
UCD52 = tested on: UCD52 (cells of a triple-negative basal-like breast cancer xenograft)
WHIM2 = tested on: WHIM2 (cells of a triple-negative basal-like breast cancer xenograft)
WHIM30 = tested on: WHIM30 (cells of a triple-negative basal-like breast cancer xenograft)
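Further: PDX cells carrying CMV promoter-driven luciferase, viability read as total photon flux per second by IVIS imaging following D-luciferin, vehicle control 0.1% DMSO.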

| SMILES | cell viability (HCI01) | cell viability (HCI03) | cell viability (HCI09) | cell viability (HCI11) | cell viability (HCI13) | cell viability (HCI16) | cell viability (UCD52) | cell viability (WHIM2) | cell viability (WHIM30) |
| --- | --- | --- | --- | --- | --- | --- | --- | --- | --- |
| O=C1C(CCC(O)c2ccc(F)cc2)C(c2ccc(O)cc2)N1c1ccc(F)cc1 (stereo not given) [Ezetimibe] | 109 ± 6.1 | 102 | 86.6 ± 20 | 92.5 | 121 ± 3.4 | 97.3 | 81.4 ± 3.2 | 96 ± 5.4 | 100 ± 5.3 |
| Cl.NC(N)=NC(=O)Cc1c(Cl)cccc1Cl [Guanfacine hydrochloride] | 117 ± 15 | 97.6 | 82.1 ± 9.4 | 86.2 | 107 ± 6.5 | 94.4 | 93.2 ± 6 | 102 ± 9.9 | 132 ± 19 |
| CNNCc1ccc(C(=O)NC(C)C)cc1.Cl [Procarbazine HCl] | 93.5 ± 4.4 | 90.5 | 96.1 ± 13 | 99.7 | 104 ± 21 | 87.6 | 79.7 ± 13 | 98 ± 16 | 83.91 ± 0.74 |
| NC(=O)c1ncn(C2OC(CO)C(O)C2O)c1O (stereo not given) [Mizoribine] | 82.4 ± 3.9 | 89.4 | 93.1 ± 30 | 88.8 | 90.05 ± 0.16 | 87.7 | 88.5 ± 5 | 97 ± 11 | 84.4 ± 3.9 |
| Cc1ncc([N+](=O)[O-])n1CC(C)O (stereo not given) [Secnidazole] | 57.6 ± 32 | 133 | 82.6 ± 1.1 | 89.3 | 103 ± 11 | 114 | 79.3 ± 1.8 | 92.4 ± 20 | 149 ± 20 |
| C[N+](C)(C)CC(O)CC(=O)O.[Cl-] (racemic) [DL-Carnitine HCl] | 111 ± 35 | 112 | 120 ± 37 | 101 | 113 ± 5.4 | 147 | 102 ± 13 | 114 ± 25 | 132 ± 11 |
| CC(C)(Oc1ccc(CCNC(=O)c2ccc(Cl)cc2)cc1)C(=O)O [Bezafibrate] | 108.4 ± 0.24 | 101 | 95.5 ± 17 | 104 | 97.3 ± 2.6 | 123 | 101 ± 8.8 | 112 ± 14 | 113 ± 6.7 |
| Cl.c1ccc2c(CC3=NCCN3)cccc2c1 [Naphazoline HCl] | 121 ± 18 | 105 | 104 ± 20 | 101 | 88.7 ± 14 | 93.3 | 81.6 ± 9.3 | 92.3 ± 26 | 122 ± 21 |
| O=C(NCCN1CCOCC1)c1ccc(Cl)cc1 | 129.4 ± 0.71 | 171 | 114 ± 22 | 113 | 102 ± 2.1 | 110 | 109 ± 8.9 | 111 ± 16 | 138 ± 4 |
| N#Cc1ccc(C(c2ccc(C#N)cc2)n2cncn2)cc1 [Letrozole] | 111 ± 7.6 | 99.1 | 98.4 ± 3.9 | 102 | 88.2 ± 5.6 | 99.1 | 126 ± 15 | 73.7 ± 21 | 126 ± 8.4 |
| CN(C)CCCC1(c2ccc(F)cc2)OCc2cc(C#N)ccc21.O=C(O)C(=O)O (stereo not given) [Escitalopram Oxalate] | 99.8 ± 9.9 | 114 | 97.3 ± 12 | 86.2 | 93.6 ± 18 | 128 | 90.9 ± 5.2 | 87.5 ± 5.9 | 157 ± 21 |
| CC1c2cccc(O)c2C(O)=C2C(=O)C3(O)C(O)=C(C(N)=O)C(=O)C(N(C)C)C3C(O)C21.Cl (stereo not given) [Doxycycline HCl] | 91.6 ± 4.1 | 106 | 90.6 ± 17 | 83.7 | 84 ± 14 | 104 | 89.9 ± 2.7 | 118 ± 14 | 98.7 ± 9.1 |
| Cl.N#Cc1ccc2[nH]cc(CCCCN3CCN(c4ccc5oc(C(N)=O)cc5c4)CC3)c2c1 [Vilazodone Hydrochloride] | 135 ± 3.5 | 103 | 104 ± 18 | 122 | 113 ± 6.7 | 166 | 111 ± 3.3 | 109 ± 20 | 112 ± 17 |
| CCOC(=O)C(CCc1ccccc1)NC(C)C(=O)N1C(=O)N(C)CC1C(=O)O.Cl (stereo not given) [Imidapril HCl] | 105 ± 8.3 | 113 | 99.8 ± 7.1 | 102 | 126 ± 1.4 | 94.2 | 78 ± 3.8 | 105 ± 3.3 | 104 ± 10 |
| CCn1cc(C(=O)O)c(=O)c2ccc(C)nc21 [Nalidixic acid] | 86 ± 19 | 114 | 96.6 ± 10 | 92.1 | 113 ± 3 | 103 | 79 ± 6.3 | 87.7 ± 7.2 | 112 ± 12 |
| Cl.Cl.OCCOCCN1CCN(C(c2ccccc2)c2ccc(Cl)cc2)CC1 (stereo not given) [Hydroxyzine 2HCl] | 169 ± 3.3 | 99.9 | 112 ± 5.6 | 117 | 85.42 ± 0.6 | 128 | 76.48 ± 0.64 | 97.2 ± 2.3 | 140 ± 23 |
| CC1CNCCCN1S(=O)(=O)c1cccc2cncc(F)c12.Cl.O.O (stereo not given) | 100 ± 12 | 140 | 96.3 ± 9 | 70.9 | 82.6 ± 8.8 | 58.7 | 84.8 ± 4.2 | 92.75 ± 0.41 | 82 ± 2 |
| CC(C)NCC(O)c1ccc(NS(C)(=O)=O)cc1.Cl (stereo not given) [Sotalol] | 120 ± 11 | 116 | 105 ± 37 | 103 | 103 ± 5.8 | 105 | 85.2 ± 2.1 | 101 ± 13 | 118 ± 17 |
| NC(=O)CC[C@H](N)C(=O)O [L-Glutamine] | 85.6 ± 8.7 | 92.8 | 92.2 ± 25 | 87.4 | 101.1 ± 0.78 | 97.3 | 82.9 ± 3.6 | 104 ± 3.9 | 70.6 ± 7.1 |
| CCOC(=O)C1=C(C)NC(C)=C(C(=O)OC)C1c1cccc([N+](=O)[O-])c1 (stereo not given) [Nitrendipine] | 111 ± 10 | 123 | 93.6 ± 17 | 112 | 104 ± 0.32 | 90.2 | 80.15 ± 0.7 | 95.6 ± 22 | 97.2 ± 5.3 |

| SMILES | cell viability (HCI01) | cell viability (HCI03) | cell viability (HCI09) | cell viability (HCI11) | cell viability (HCI13) | cell viability (HCI16) | cell viability (UCD52) | cell viability (WHIM2) | cell viability (WHIM30) |
| --- | --- | --- | --- | --- | --- | --- | --- | --- | --- |
| COc1ccc2[n-]c(S(=O)Cc3ncc(C)c(OC)c3C)nc2c1.COc1ccc2[n-]c(S(=O)Cc3ncc(C)c(OC)c3C)nc2c1.[Mg+2] (stereo not given) [Esomeprazole Magnesium] | 77 ± 60 | 143 | 84.6 ± 31 | 92.6 | 165 ± 18 | 112 | 99.55 ± 0.87 | 94.2 ± 9.3 | 181 ± 29 |
| COc1nc(N)nc2c1ncn2C1OC(CO)C(O)C1O (stereo not given) [Nelarabine] | 127 ± 20 | 117 | 113 ± 0.87 | 95.9 | 86.3 ± 5.3 | 98.4 | 111 ± 21 | 96.7 ± 21 | 115 ± 17 |
| CCCCC1C(=O)N(c2ccccc2)N(c2ccccc2)C1=O [Phenylbutazone] | 89.4 ± 24 | 129 | 86.7 ± 11 | 97.2 | 127.3 ± 0.28 | 120 | 88.9 ± 1.4 | 89 ± 23 | 119 ± 3.8 |
| O=C1OC(C(O)CO)C([O-])=C1O.[Na+] (stereo not given) [Sodium ascorbate] | 94.7 ± 14 | 87 | 90.3 ± 1.3 | 87 | 52 ± 6.5 | 92.3 | 77.3 ± 8.9 | 115 ± 31 | 120 ± 3 |
| Clc1ccccc1C(c1ccccc1)(c1ccccc1)n1ccnc1 [Clotrimazole] | 82.5 ± 21 | 70.8 | 55.1 ± 39 | 95.1 | 85.5 ± 21 | 79.8 | 79.6 ± 8.2 | 73.7 ± 16 | 125 ± 1 |
| CCOC(=O)C1=C(C)NC(C)=C(C(=O)OCC)C1c1ccccc1C=CC(=O)OC(C)(C)C [Lacidipine] | 107.7 ± 0.7 | 98.1 | 86.5 ± 9.8 | 110 | 88.7 ± 2.9 | 85.7 | 77.1 ± 6.1 | 99.8 ± 1.2 | 133 ± 3.9 |
| CCn1cc(C(=O)O)c(=O)c2cc(F)c(N3CCNCC3)cc21 [Norfloxacin] | 104 ± 11 | 143 | 116 ± 27 | 101 | 163 ± 52 | 166 | 130 ± 8.1 | 80.5 ± 17 | 160 ± 12 |
| Cc1noc(NS(=O)(=O)c2ccc(N)cc2)c1C [Sulfisoxazole] | 89.3 ± 28 | 121 | 94.4 ± 8.1 | 86.9 | 107 ± 2.8 | 112 | 99.8 ± 3.5 | 84.1 ± 8.8 | 117 ± 1.3 |
| O=S(=O)([O-])Oc1ccc(C(c2ccc(OS(=O)(=O)[O-])cc2)c2ccccn2)cc1.[Na+].[Na+] [Sodium Picosulfate] | 103 ± 33 | 119 | 102 ± 6 | 86.7 | 116 ± 6.3 | 117 | 90.71 ± 0.14 | 91.2 ± 20 | 101 ± 5.3 |
| CC(C)CN(CC(O)C(Cc1ccccc1)NC(=O)OC1CCOC1)S(=O)(=O)c1ccc(N)cc1 (stereo not given) [Amprenavir (agenerase)] | 96.3 ± 11 | 99.1 | 85.6 ± 4.6 | 104 | 103 ± 7.5 | 115 | 56.8 ± 3.1 | 78.8 ± 8.7 | 112 ± 25 |
| Cl.O=C1CN2Cc3c(ccc(Cl)c3Cl)NC2=N1 [Anagrelide HCl] | 121 ± 3.8 | 140 | 103 ± 9.3 | 120 | 128 ± 11 | 103 | 84.4 ± 4.6 | 116 ± 3.4 | 98.1 ± 2.5 |
| CC(C)Cc1ccc(C(C)C(=O)O)cc1 (stereo not given) [Ibuprofen] | 124 ± 28 | 115 | 110 ± 24 | 104 | 133 ± 7.1 | 90.2 | 88.9 ± 4.3 | 102 ± 13 | 104 ± 4.4 |
| CCCNC(C)C(=O)Nc1ccccc1C.Cl (stereo not given) [Prilocaine hydrochloride] | 147 ± 18 | 117 | 112.29 ± 0.067 | 113 | 83.1 ± 5.5 | 122 | 102 ± 16 | 102 ± 6.2 | 135 ± 5 |
| CCOC(=O)c1ncn2c1CN(C)C(=O)c1cc(F)ccc1-2 [Flumazenil] | 114 ± 6.3 | 106 | 89.6 ± 18 | 96.8 | 93.9 ± 2.9 | 92.5 | 118 ± 17 | 103 ± 7.5 | 142 ± 15 |
| Clc1ccc2c(c1)CCc1cccnc1C2=C1CCNCC1 [Desloratadine] | 164 ± 55 | 143 | 99.6 ± 1.5 | 77.5 | 128 ± 19 | 128 | 67.2 ± 9.1 | 69.5 ± 16 | 102 ± 7.8 |
| CC(C)OC(=O)C(C(=O)OC(C)C)=C1SC=CS1 [Malotilate] | 108 ± 12 | 84.3 | 90.2 ± 13 | 90.9 | 89.8 ± 3.1 | 75.5 | 89.5 ± 2.4 | 75.6 ± 17 | 97.9 ± 4 |
| CC(CCC(=O)O)C1CCC2C3C(O)CC4CC(O)CCC4(C)C3CC(O)C12C (stereo not given) [Cholic acid] | 96 ± 8.2 | 142 | 89.6 ± 7.1 | 87.2 | 109 ± 9.5 | 98.7 | 101.2 ± 0.7 | 96.7 ± 11 | 99.9 ± 11 |
| CN(CCOc1ccc(CC2SC(=O)NC2=O)cc1)c1ccccn1 (stereo not given) [Rosiglitazone] | 176 ± 35 | 162 | 129 ± 33 | 153 | 189 ± 26 | 142 | 124 ± 10 | 174 ± 17 | 199 ± 3.1 |
| O=C(O)/C=C/c1ccc(O)c(O)c1 [Caffeic acid] | 88 ± 6.6 | 115 | 107 ± 24 | 93.3 | 89.9 ± 9.4 | 137 | 97.2 ± 6 | 86.5 ± 20 | 89.4 ± 2.4 |
| Nc1ccc(S(=O)(=O)Nc2ncccn2)cc1 [Sulfadiazine] | 131 ± 9.1 | 126 | 158 ± 83 | 103 | 153 ± 29 | 101 | 95.5 ± 16 | 101 ± 21 | 118 ± 18 |
